dFosB act – activators of mouse delta FosB homodimer. AID 493131. 340,000 compounds, 0.99% hits. activation, % at 25 µM. purified delta FosB, TAMRA-CDK5 oligo fluorescence polarization; percent of positive-control signal above neutral wells;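 active = mean activation above about 17%, with every replicate also reaching it, limit read from the data, passing the limit was not always enough; inconclusive = only one of the two conditions met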
F508del corr – CFTR F508del correction in bronchial cells; CFBE cells, YFP halide quenching; stimulated with forskolin plus potentiator P3; % fluorescence drop versus neutral controls; activity (quench increase), % at 7.58 µM; 350,000 compounds, 0.36% hits;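 active = mean added fluorescence quench of at least 8% versus neutral control, with both replicates also reaching 8%; inconclusive = only one of the mean or replicate conditions met; inactive = mean below 8% and not both replicates reaching 8%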;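 also: cells transiently co-express mutant CFTR-F508del with the halide-sensitive YFP; corrector assay measuring rescue of mutant channel to the surface after 24 h compound exposure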
RAD54 branch – RAD54 (human) branch migration inhibition. Q92698. inhibition, % at 10.4 µM. RAD54 Holliday junction branch migration, FAM/BHQ fluorescence. 360,000 compounds, 0.14% hits;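 active = mean normalized replicate activity at least 40 and at least half of replicates scoring 40 or more; inconclusive = only one of the two criteria met; inactive = mean below 40 and under half of replicates reaching 40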;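 also: inhibitors cause a drop in the FAM fluorescence signal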
RAD52 inh – inhibitors of human RAD52 DNA annealing. P43351. recombinant RAD52 DNA annealing, FRET fluorescence. inhibition, % at 18.7 µM. 360,000 compounds, 0.46% hits. AID 651710;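 active = every replicate showing at least 50% inhibition; inconclusive = mean inhibition at least 50% but not in every replicate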
Target sequence (P43351 whole entry, looked up): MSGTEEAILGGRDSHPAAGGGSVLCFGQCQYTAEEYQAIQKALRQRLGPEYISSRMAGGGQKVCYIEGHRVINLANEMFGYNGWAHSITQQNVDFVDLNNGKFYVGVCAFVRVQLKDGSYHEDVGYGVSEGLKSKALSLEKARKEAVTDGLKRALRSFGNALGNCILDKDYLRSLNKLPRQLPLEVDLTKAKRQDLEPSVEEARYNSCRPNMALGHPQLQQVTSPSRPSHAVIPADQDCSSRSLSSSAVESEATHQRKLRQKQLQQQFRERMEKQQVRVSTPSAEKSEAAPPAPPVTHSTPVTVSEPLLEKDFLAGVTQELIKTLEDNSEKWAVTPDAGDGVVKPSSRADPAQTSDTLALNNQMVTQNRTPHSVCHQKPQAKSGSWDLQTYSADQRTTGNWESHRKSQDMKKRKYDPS
N-glyco inh – blocks N-linked glycosylation in D54 reporter cells | 360,000 compounds, 0.23% hits | D54 ERlucT glycosylation luciferase reporter, 24 h; percent of 100 nM tunicamycin response | reporter increase, % at 12.5 µM;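 active = mean luciferase reporter signal, scaled so untreated is 0 and the glycosylation-blocking control 100, at or above a set limit in every replicate; inconclusive = mean reaches the limit but not every replicate does; inactive = mean below the limit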;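 also: luciferase carries N-glycosylation sites so blocking glycosylation raises the light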
PvdQ acylase – P. aeruginosa PvdQ acylase inhibition | purified PvdQ acylase, fluorescence plate reader | inhibition, % at 10 µM | 340,000 compounds, 0.063% hits; in the data active = inhibition above about 30%, passing the limit was not always enough; inconclusive = no clear call, values can overlap the other calls
DNA binder FP – counter-screen for RAD52 inhibitors: DNA binding compounds. shares compounds with RAD52 inh. AC50, µM. 1,000 compounds, 8% hits. Salmon sperm DNA/acridine orange FP displacement;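 active = fitted half-maximal concentration for signal loss at or below twice the highest dose tested, in every separate run, actives reach about 64 µM in these data; inconclusive = runs disagree, or flat partial signal loss, or poor fit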
A number is an active result; . = inactive; ? = inconclusive; / = no result given; ! = not confirmed by another sample. This is a sample that favours compounds with a hit; in the whole collection about 1.5% have one here.

SMILES | dFosB act | F508del corr | RAD54 branch | RAD52 inh | N-glyco inh | PvdQ acylase | DNA binder FP
CN=C(C[N+](=O)[O-])NCCSCc1ccc(CN(C)C)o1 | . | . | . | 57 | . | . | .
CC=Cc1ccc2n(c1=O)C[C@@H]1[C@@H](CO)[C@H](C(=O)NCC3CC3)[C@H]2N1S(=O)(=O)c1cn(C)cn1 (mixture of isomers) | / | . | . | . | / | / | /
N#C[C@@H]1[C@H](c2ccc(C3=CCCCC3)cc2)[C@H](CO)N1C(=O)c1cccc(F)c1 | / | . | . | . | / | / | /
C[n+]1ccc(/C=C/c2ccccc2O)c2ccccc21 | . | . | / | 54 | . | . | 46µM
CC(NC(=O)CCc1ccccc1)c1ccc2c(c1)OCO2 (stereo unspecified) | . | . | . | 108 | . | . | .
Cc1cccn2c(=O)c3cc(C(N)=S)c(=N)n(CCCN4CCOCC4)c3nc12 | . | . | / | 86 | . | . | .
CCCCCCCCCCCCCCCC[n+]1cccc2ccccc21 | . | / | / | 90 | . | . | 32µM
Cc1noc(C)c1NC(=O)Nc1cccc2c1O[C@@H](CN(C)C(=O)NC1CCCCC1)[C@@H](C)CN([C@@H](C)CO)C2=O | / | . | . | . | / | / | /
Cc1cccn2c(=O)c3cc(C(=O)NC(C)c4ccccc4)c(=N)n(CCCn4ccnc4)c3nc12 (stereo unspecified) | ? | . | / | 68 | . | . | .
COc1cccc(S(=O)(=O)Nc2ccc3c(c2)[C@H]2C[C@H](CC(=O)NCc4ccccc4F)O[C@@H](CO)[C@H]2O3)c1 | / | . | . | . | / | / | /
CN1CCN(c2ccc(NC(=O)c3cc(S(N)(=O)=O)ccc3N3CCOCC3)cc2)CC1 | . | . | . | 72 | . | . | .
CC[n+]1c(C)cc2c(sc3ccccc32)c1C | . | . | / | 57 | . | . | .
C[C@@H]1CN([C@@H](C)CO)C(=O)c2cc(NC(=O)Cc3cn(C)c4ccccc34)ccc2O[C@@H]1CN(C)C(=O)Nc1ccc(F)cc1 | / | . | . | . | / | / | /
O=C(Nc1ccc(N2CCCC2)cc1)c1cccc(-c2cc3ccccc3oc2=O)c1 | 17 | / | . | 58 | . | . | .
Cc1nc2ccc3nc(NC(=O)C4COc5ccccc5O4)sc3c2s1 (stereo unspecified) | ? | . | . | . | . | . | /
COCC(=O)Nc1ccc2c(c1)OC[C@@H](C)N(CCC(F)(F)F)C[C@H](C)[C@H](OC)CN(C)C2=O | / | . | . | . | / | / | /
CC1(C)CC(NC(=O)c2ccc(Cl)c(S(=O)(=O)N(Cc3ccccc3)c3ccccc3)c2)CC(C)(C)N1 | . | . | . | 51 | . | . | .
O=C(NCc1ccccc1)NC(=O)c1ccc(Cl)cc1 | . | . | . | . | . | . | /
CCOCCCn1c(C)nc2c[n+](CC(=O)c3ccc4ccccc4c3)cc(Br)c21 | / | . | . | 64 | . | / | .
O=C(C[C@@H]1C=C[C@H](NC(=O)Nc2ccc3c(c2)OCO3)[C@@H](CO)O1)NCc1ccc(Cl)cc1 | / | . | . | . | / | / | /
CCS(=O)(=O)N[C@H]1CC[C@@H](CC(=O)NCc2ccccn2)O[C@H]1CO | / | . | . | . | / | / | /
COc1ccc2c3c(n(C)c2c1)[C@H](CO)N(C(=O)Nc1ccc(F)cc1)CC31CCN(C(=O)c2ccc3c(c2)OCO3)CC1 | / | . | / | . | / | / | /
O=C(C[C@@H]1CC[C@H](NC(=O)Nc2cc(F)ccc2F)[C@H](CO)O1)Nc1ccccc1 | / | . | . | . | / | / | /
O=S(=O)(c1ccc2ccccc2c1)N1CCN(Cc2cccc(OCCO)c2)CC1 | / | . | . | . | / | / | /
CCN(CC)CCC(=O)Nc1cccc2c1C(=O)c1ccccc1C2=O | 35 | 24 | 95 | 78 | 110 | . | 9µM
SMILES | dFosB act | F508del corr | RAD54 branch | RAD52 inh | N-glyco inh | PvdQ acylase | DNA binder FP
CN(C)CCCNC(=O)c1ccc(-c2cc(O)c3ncccc3c2)cc1 | 46 | . | . | 101 | . | . | .
C[C@H]1CN([C@@H](C)CO)C(=O)Cc2cc(NC(=O)CCC(F)(F)F)ccc2O[C@H]1CN(C)Cc1ccc2c(c1)OCO2 | / | . | . | . | / | / | /
CCOC(=O)c1c(NC(C)=O)sc2c(OCCN(CC)CC)c(Br)ccc12 | . | . | / | 61 | 85 | . | .
Cc1cccc(S(=O)(=O)N2C[C@@H]3N[C@H](C2)C3c2ccc(-c3ccccc3C)cc2)c1 (stereo partly specified) | / | . | / | / | / | / | /
CC(C)NC(=O)Nc1ccc2c(c1)C(=O)N([C@H](C)CO)C[C@@H](C)[C@@H](CN(C)CC1CCCCC1)OCCCC[C@H](C)O2 | / | . | . | . | / | / | /
CN1CCN(CCCC(=O)c2ccc(C3CCCC3)cc2)CC1 | . | / | / | 68 | . | . | .
Cc1csc(N2CCN(c3cc4c(cc3Cl)nc(-c3ccncc3)n4CCCN3CCCC3)CC2)n1 | . | . | . | 98 | . | . | .
NCCCC[C@@H]1NC(=O)c2cc([N+](=O)[O-])cc(F)c2NCCCC[C@@H](C(N)=O)NC(=O)[C@H](CCC(N)=O)NC1=O | . | . | . | 80 | . | . | .
COc1cc2c3c(cccc3c1)C(=O)N(CCN1CCCC1)C2=O | / | . | 106 | 71 | . | / | 31µM
COc1ccc(-c2[nH]ncc2CN2CCCCCCC2)c(OC)c1 | . | . | / | 76 | . | . | .
COc1ccc(-c2cn3cc(C(=O)NN)ccc3n2)cc1 | . | . | / | . | . | . | /
CCOc1ccc(OCC(=O)Nc2ccc(N3CCCCC3)cc2)cc1 | . | . | . | . | . | . | /
CCS(=O)(=O)NCC[C@@H]1CC[C@@H](NC(=O)C2CCCCC2)[C@H](CO)O1 | / | . | / | / | / | / | /
CC1(C)CC(Nc2ccc(Nc3ccccc3)cc2)CC(C)(C)N1 | . | . | / | 100 | . | . | .
CNc1c(NS(=O)(=O)c2ccc(F)cc2)c(=O)oc2ccccc12 | . | . | . | . | . | . | /
Cn1c(-c2csc(-c3cccc(C(F)(F)F)c3)n2)n[nH]c1=S | . | . | / | 96 | . | . | .
COCC(=O)N(C)C[C@H]1Oc2ncc(C#Cc3cccnc3)cc2C(=O)N([C@H](C)CO)C[C@H]1C | / | . | . | . | / | / | /
CCc1cc(C(=O)Nc2cc(S(=O)(=O)N(CC)CC)ccc2N2CCN(C)CC2)sc1C | . | . | . | 89 | . | . | .
c1ccc(-c2cc(NCCN3CCCCC3)c3ccccc3n2)cc1 | . | . | 106 | 89 | 71 | . | .
C[C@@H]1NC(=O)[C@H](CCCN=C(N)N)NC(=O)c2cc([N+](=O)[O-])cc(I)c2NCCC[C@@H](C(N)=O)NC1=O | . | . | . | 86 | . | . | .
C[C@@H]1CN([C@H](C)CO)C(=O)c2cc(NS(=O)(=O)c3ccc(Cl)cc3)ccc2O[C@H]1CN(C)C(=O)Nc1ccc2c(c1)OCO2 | / | . | . | . | / | / | /
NC(=O)[C@@H]1CCCCNc2c(F)cc([N+](=O)[O-])cc2C(=O)N[C@@H](CCCN=C(N)N)C(=O)NCC(=O)N1 | . | . | . | 61 | . | . | .
COc1cccc(-c2nc(C(=O)NCCCN3CCOCC3)cc3c2[nH]c2ccccc23)c1 | . | . | . | 59 | . | . | .

Screening results (PubChem BioAssay)
